Drawing on PubChem BioAssay (Tox21), this text covers Potency and outcome for 7 compounds.

Records with an inconclusive call do not appear. Activity calls are given as the source filed them. Unless noted, calls follow the shape of the full dose curve.

Test [1] in a line: Nuclear factor erythroid 2-related factor 2/antioxidant responsive element (Nrf2/ARE) small molecule agonists: qHTS cell viability counter screen in human keratinocytes (AID 1919968; active = well fitted curve in the direction sought with a large enough effect in the repeat runs; an effect the other way counts as inactive or inconclusive; also: nearly all actives have a fitted effect of over 55% in size). The method, boiled down: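 Seed 1,500 KeratinoSens cells per well, then incubate 5 h at 37 C/5% CO2. Add compounds in DMSO and incubate 23 h. Add CellTiter-Fluor, wait 1 h and read fluorescence.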
For orientation: In qHTS, concentration-response curves come from the screen itself.

In test [2] the target is Gonadotropin-releasing hormone receptor (Homo sapiens) (UniProt P30968). Nature of the test: Human gonadotropin-releasing hormone receptor (GnRHR) small molecule agonists, calcium flux assay in GnRHR-HEK293 cells (AID 1920063). Also: nearly all actives have a fitted effect of over 35% in size. The method, boiled down:
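Cells: HEK293 stably expressing human GnRHR. Steps: overnight (18 h) culture, 1 h calcium dye loading at 37 C, compound addition, kinetic fluorescence read at 480/540 nm. Each compound tested at 15 concentrations in triplicate.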
In general terms: Calcium flux is commonly read through the fluorescence of an indicator in the cells.

Test [3] deals with KiSS-1 receptor (Homo sapiens) (UniProt Q969F8). Nature of the test: Human kisspeptin (KISS1R) small molecule agonists, calcium flux assay in KISS1R-HEK293 cells (AID 1920064; active = well fitted curve in the direction sought with a large enough effect in the repeat runs; an effect the other way counts as inactive or inconclusive). The method, boiled down:
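Cells plated and incubated 18 h; dye added, 1 h at 37 C; compounds in DMSO pinned in; signal read at 480/540 nm every second for 3 min. Each compound tested at 15 concentrations in triplicate.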

Test [4] in a line: G protein-coupled receptor (GPCR) small molecule agonists, calcium flux assay: HEK293 wild type cell line counter screen (AID 1920065). The method, boiled down: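 Counter-screen of the Tox21 10K library for non-specific calcium release: dye-loaded cells received compounds in DMSO and were monitored by kinetic fluorescence (480/540 nm, 3 min). Fifteen concentrations, run in triplicate.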

Test [5] is described as follows: p53 small molecule agonists, cell-based qHTS assay with human liver microsomes (AID 1963577).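 Also: p53 response element beta-lactamase reporter cells with liver microsomes plus NADPH.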 In a few lines:
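HLM-supplemented p53RE-bla reporter assay: 16 h compound exposure at 37 C, microsomes and NADPH each 0.5 mg/mL final, read by fluorescence intensity.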

A short description of test [6]: p53 small molecule agonists, cell-based qHTS assay with rat liver microsomes (AID 1963578). The method, boiled down: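 Quantitative HTS of the Tox21 10K library: p53RE-bla cells, rat liver microsomes plus NADPH at 0.5 mg/mL final each, 16 h at 37 C, beta-lactamase fluorescence detection.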
Test [7] is described as follows: p53 small molecule agonists, cell-based qHTS assay with human liver microsomes: qHTS cell viability counter screen (AID 1963579). Also: nearly all actives have a fitted effect of over 45% in size. The method, boiled down: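 Viability of p53RE-bla cells is measured as CellTiter-Glo luminescence following a 16 h, 37 C incubation with compound, liver microsomes from human donors and NADPH.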
Test [8] in a line: p53 small molecule agonists, cell-based qHTS assay with rat liver microsomes: qHTS cell viability counter screen (AID 1963580). Also: nearly all actives have a fitted effect of over 45% in size. Also: potency is read from the fitted curve at half-maximal effect. In a few lines: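 Viability is assessed in parallel with the p53 reporter read: HCT-116 p53RE-bla cells receive compounds plus rat microsomes and NADPH (0.5 mg/mL final apiece), incubate 16 h at 37 C, and then CellTiter-Glo luminescence is recorded.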

A short description of test [9]: p53 small molecule agonists, cell-based qHTS assay: qHTS cell viability counter screen (AID 1963581). Also: nearly all actives have a fitted effect of over 45% in size. The method, boiled down: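 Cells: HCT-116 with p53 response element-driven beta-lactamase. Treatment: 16 h, 37 C, compounds in DMSO. Read: CellTiter-Glo luminescence after 30 min RT.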
Test [10] is described as follows: p53 small molecule agonists, cell-based qHTS assay (AID 1963582; active = well fitted activation curve with a large enough effect in the signal ratio in the repeat runs, not every such curve was filed as active; the % refers to the signal ratio). The method, boiled down:
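Quantitative HTS in p53RE-bla cells: after a 5 h settling period, compounds delivered in DMSO were left on cells for 16 h at 37 C, and reporter induction was measured as fluorescence following 2 h substrate loading.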

In test [11] the target is 5-hydroxytryptamine receptor 2A (Homo sapiens) (UniProt P28223). As to the kind of experiment: 5-hydroxytryptamine receptor 2A (HTR2A) small molecule agonists, cell-based qHTS assay (AID 1963587). Also: nearly all actives have a fitted effect of over 30% in size. In a few lines:
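CHO cells stably expressing human HTR2A, plated 18 h, loaded with calcium dye 1 h at 37 C. Agonist mode: compounds added and intracellular calcium fluorescence recorded kinetically for 2 min at 1 sec intervals.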

Test [12] addresses Muscarinic acetylcholine receptor M1 (Homo sapiens) (UniProt P11229). Nature of the test: Cholinergic receptor muscarinic 1 (CHRM1) small molecule antagonists, cell-based qHTS assay (AID 1963588). Also: nearly all actives have a fitted effect of over 40% in size. The method, boiled down: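 CHRM1-CHO calcium-flux assay, antagonist mode. Cells were seeded 18 h, dye-loaded 1 h at 37 C and given compound for 5 min at RT, then acetylcholine was added at 50nM. FDSS fluorescence was read 3 min; 15 concentrations, three runs.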

For test [13] the target is unchanged. Nature of the test: Cholinergic receptor muscarinic 1 (CHRM1) small molecule agonists, cell-based qHTS assay (AID 1963589). Also: nearly all actives have a fitted effect of over 35% in size. In a few lines:
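Agonist-mode qHTS in CHO cells stably carrying human muscarinic M1. Intracellular calcium is tracked by fluorescence every second after compound transfer; each compound runs at 15 concentrations in three independent runs.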

A short description of test [14]: cAMP Responsive Elements (CRE) small molecule agonists, cell-based qHTS assay (AID 1963590). The method, boiled down: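 Agonist mode qHTS in CRE-bla HEK 293T cells: compounds dosed from DMSO for 3 h at 37 C/5% CO2, followed by LiveBLAzer B/G FRET substrate for 2 h at room temperature.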
Test [15] is described as follows: cAMP Responsive Elements (CRE) small molecule antagonists, cell-based qHTS assay (AID 1963591; active = well fitted inhibition curve with a large enough effect in the signal ratio in the repeat runs, not every such curve was filed as active; the % refers to the signal ratio). The method, boiled down:
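Antagonist mode: test compounds are co-incubated with the adenylyl cyclase activator NKH477 (0.25 uM final) on CRE-bla HEK293T cells for 3 h at 37 °C, followed by LiveBLAzer substrate loading.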

Test [16] has as its target Beta-2 adrenergic receptor (Homo sapiens) (UniProt P07550). As to the kind of experiment: Adrenergic beta2 receptor (ADRB2) small molecule antagonists, cell-based qHTS assay (AID 1963592). Also: series mostly up to about 92 µM; nearly all actives have a fitted effect of over 50% in size. In a few lines:
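Cells (CHO, stable ADRB2 overexpression) incubated 18-20hr at 37C; compounds added from DMSO; agonist mix (1nM isoproterenol, 100uM IBMX, 25uM Ro-20-1724) added; 0.5hr RT; d2-cAMP and anti-cAMP-cryptate added; 1hr RT; 665/615 nm read.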

Test [17] addresses D(2) dopamine receptor (Homo sapiens) (UniProt P14416). As to the kind of experiment: Dopamine D2 receptor (DRD2) small molecule agonists, cell-based qHTS assay (AID 1963594). Also: nearly all actives have a fitted effect of over 35% in size. In a few lines: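 HEK293 cells stably expressing human DRD2, pre-treated with PDE inhibitor Ro20-1724 (0.1 mM final) and compound 10 min at room temperature, then stimulated with NKH477 (200nM […]) for 30 min. cAMP read by HTRF (665/620 nm).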

Test [18] has the same target. Nature of the test: Dopamine D2 receptor (DRD2) small molecule antagonists, cell-based qHTS assay (AID 1963595; active = well fitted inhibition curve with a large enough effect in the signal ratio in the repeat runs, with a control signal flat; the % refers to the signal ratio). In a few lines: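 DRD2-HEK293; 0.1 mM Ro20-1724; cpd 10 min RT; NKH477 200 nM + quinpirole 12 nM, 30 min RT; HTRF cAMP (cAMP-d2/anti-cAMP cryptate), 665/620 nm ratio after 1 h.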
Test [19] is described as follows: Nuclear factor erythroid 2-related factor 2/antioxidant responsive element (Nrf2/ARE) small molecule agonists: luciferase reporter gene qHTS assay in human keratinocytes (AID 1919969; also: nearly all actives have a fitted effect of over 35% in size). (In a reporter assay the amount or activity of a reporter protein is the signal.)
In test [20] the target is 5-hydroxytryptamine receptor 2A (Homo sapiens) (UniProt P28223). As to the kind of experiment: 5-hydroxytryptamine receptor 2A (HTR2A) small molecule antagonists, cell-based qHTS assay (AID 1963586). Also: nearly all actives have a fitted effect of over 45% in size. The method, boiled down: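 Antagonist-mode intracellular calcium assay: DOI (4 nM) added after 5 min compound pre-incubation at room temperature to dye-loaded HTR2A-CHO cells. Fluorescence followed for 3 min, sampled every second.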
Sequence of 5-hydroxytryptamine receptor 2A (Homo sapiens) (P28223 whole entry, looked up): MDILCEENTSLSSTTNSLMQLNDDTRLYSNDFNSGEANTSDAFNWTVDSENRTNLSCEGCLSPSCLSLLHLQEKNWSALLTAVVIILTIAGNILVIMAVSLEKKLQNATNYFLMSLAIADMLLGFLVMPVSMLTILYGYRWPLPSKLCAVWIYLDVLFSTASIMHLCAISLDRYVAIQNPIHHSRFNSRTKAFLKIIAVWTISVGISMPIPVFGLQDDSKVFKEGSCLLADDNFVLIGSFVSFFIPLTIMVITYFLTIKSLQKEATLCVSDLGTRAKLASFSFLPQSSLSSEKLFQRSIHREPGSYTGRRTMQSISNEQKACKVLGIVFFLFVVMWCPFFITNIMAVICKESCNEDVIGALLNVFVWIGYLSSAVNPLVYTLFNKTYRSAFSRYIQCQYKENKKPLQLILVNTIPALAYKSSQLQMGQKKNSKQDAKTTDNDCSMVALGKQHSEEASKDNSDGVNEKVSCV

Sequence of Beta-2 adrenergic receptor (Homo sapiens) (P07550 whole entry, looked up): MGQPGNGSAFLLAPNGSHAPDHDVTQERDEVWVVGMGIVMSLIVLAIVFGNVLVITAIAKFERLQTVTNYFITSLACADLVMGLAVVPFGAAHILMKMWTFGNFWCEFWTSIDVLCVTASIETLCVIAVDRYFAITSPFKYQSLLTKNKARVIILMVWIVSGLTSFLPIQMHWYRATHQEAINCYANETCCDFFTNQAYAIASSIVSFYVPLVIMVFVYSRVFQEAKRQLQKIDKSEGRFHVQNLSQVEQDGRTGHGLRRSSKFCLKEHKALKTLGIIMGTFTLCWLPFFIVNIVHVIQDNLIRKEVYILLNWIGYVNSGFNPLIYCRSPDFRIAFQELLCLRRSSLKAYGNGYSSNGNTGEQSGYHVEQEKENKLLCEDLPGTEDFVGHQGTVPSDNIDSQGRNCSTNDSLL
Sequence of KiSS-1 receptor (Homo sapiens) (Q969F8 whole entry, looked up): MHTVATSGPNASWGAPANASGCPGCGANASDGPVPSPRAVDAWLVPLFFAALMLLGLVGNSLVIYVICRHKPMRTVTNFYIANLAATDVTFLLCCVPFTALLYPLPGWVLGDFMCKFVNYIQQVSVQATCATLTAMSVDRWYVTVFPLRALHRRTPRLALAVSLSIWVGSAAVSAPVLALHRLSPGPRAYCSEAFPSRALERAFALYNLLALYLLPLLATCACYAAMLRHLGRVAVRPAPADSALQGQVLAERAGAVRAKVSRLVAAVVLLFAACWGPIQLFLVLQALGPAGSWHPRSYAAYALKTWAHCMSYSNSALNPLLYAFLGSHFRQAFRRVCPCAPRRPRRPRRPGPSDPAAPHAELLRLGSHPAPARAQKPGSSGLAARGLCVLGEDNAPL
Sequence of Muscarinic acetylcholine receptor M1 (Homo sapiens) (P11229 whole entry, looked up): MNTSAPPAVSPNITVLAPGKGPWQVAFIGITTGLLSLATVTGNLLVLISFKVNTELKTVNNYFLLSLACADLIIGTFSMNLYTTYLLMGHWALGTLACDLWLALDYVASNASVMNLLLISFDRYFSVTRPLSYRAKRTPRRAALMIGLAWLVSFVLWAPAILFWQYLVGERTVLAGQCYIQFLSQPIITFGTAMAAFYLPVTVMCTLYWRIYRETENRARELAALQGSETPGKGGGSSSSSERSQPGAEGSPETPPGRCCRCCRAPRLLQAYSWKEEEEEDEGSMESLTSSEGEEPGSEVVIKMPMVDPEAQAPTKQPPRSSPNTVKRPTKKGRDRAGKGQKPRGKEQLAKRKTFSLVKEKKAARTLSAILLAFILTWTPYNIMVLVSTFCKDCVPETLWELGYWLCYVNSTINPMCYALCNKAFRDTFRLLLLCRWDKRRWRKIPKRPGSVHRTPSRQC
Sequence of Gonadotropin-releasing hormone receptor (Homo sapiens) (P30968 whole entry, looked up): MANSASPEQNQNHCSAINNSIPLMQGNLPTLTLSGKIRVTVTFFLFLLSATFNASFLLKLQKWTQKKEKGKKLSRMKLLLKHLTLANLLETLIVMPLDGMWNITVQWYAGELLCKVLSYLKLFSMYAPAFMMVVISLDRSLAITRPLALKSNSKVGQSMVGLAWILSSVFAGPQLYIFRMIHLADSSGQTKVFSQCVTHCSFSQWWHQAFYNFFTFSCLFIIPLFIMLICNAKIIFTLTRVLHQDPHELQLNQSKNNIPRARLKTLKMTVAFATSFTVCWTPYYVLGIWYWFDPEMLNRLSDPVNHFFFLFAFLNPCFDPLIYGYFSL
Sequence of D(2) dopamine receptor (Homo sapiens) (P14416 whole entry, looked up): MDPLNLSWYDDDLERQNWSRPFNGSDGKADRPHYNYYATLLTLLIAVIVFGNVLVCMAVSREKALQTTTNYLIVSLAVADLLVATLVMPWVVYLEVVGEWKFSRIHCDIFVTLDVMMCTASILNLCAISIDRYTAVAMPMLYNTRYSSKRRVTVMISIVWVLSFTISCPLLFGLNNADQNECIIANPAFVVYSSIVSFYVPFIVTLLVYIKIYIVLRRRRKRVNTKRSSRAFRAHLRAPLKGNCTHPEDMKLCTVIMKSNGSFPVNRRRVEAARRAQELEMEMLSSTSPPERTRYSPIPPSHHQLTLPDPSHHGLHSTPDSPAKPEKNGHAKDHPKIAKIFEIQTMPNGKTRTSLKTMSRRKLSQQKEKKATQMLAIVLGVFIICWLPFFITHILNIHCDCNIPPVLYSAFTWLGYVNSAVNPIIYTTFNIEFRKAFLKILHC

As to `CCO[Si](CCCCl)(OCC)OCC`, the Potency result in [1], in test [2], in test [5], in [6], in test [7] and in test [8] was “inactive” throughout. In addition, the Potency result in [9], in test [10], in test [11], in test [12], in test [13] and in test [14] was “inactive” throughout. Further, the Potency entry in [15], in [16], in test [17] and in test [18] was “inactive” each time. Besides, the outcome in test [3] and in test [4] was inactive.
Turning to `C=CC/C=C/C`, the Potency result in test [1], in [19], in test [5], in test [6], in test [8] and in test [9] was “inactive” throughout. In addition, the Potency result in test [11], in [12], in test [13], in [14], in test [15] and in test [16] was “inactive” each time. Moreover, the Potency entry in test [17] and in test [18] was “inactive” throughout. Moreover, in test [4], the outcome was inactive.
For `O=C(O)c1cc(-c2ccc(F)cc2F)ccc1O`, the Potency result in test [1], in test [19], in [5], in [6], in test [7] and in test [8] was “inactive” in each case. For the same compound, the Potency result in [9], in [16], in test [17] and in test [18] was “inactive” in each case. In addition, in [4], the outcome was inactive.
Take `Cc1cccc(C)c1C`: the Potency entry in test [1], in [2], in test [5], in test [6], in test [7] and in test [9] was “inactive” each time. In addition, the Potency result in test [20], in test [11], in test [12], in [13], in test [14] and in test [15] was “inactive” each time. Moreover, the Potency entry in [16], in [17] and in test [18] was “inactive” throughout. In addition, the outcome in [3] and in test [4] was inactive.
Consider `C=C(C)C1CCC(C)CC1O` (configuration not stated), for which the Potency entry in test [1], in test [2], in test [5], in [6], in [7] and in test [10] was “inactive” each time. The Potency entry in [20], in test [11], in [12], in test [13], in test [14] and in test [15] was “inactive” each time. The Potency entry in [16], in [17] and in test [18] was “inactive” in each case. The result in test [3] and in [4] was inactive. The Potency in [8] is 1.62 µM (active).
With `CCOC(C)=O`, the Potency result in test [1], in test [2], in test [5], in test [6], in test [7] and in test [9] was “inactive” each time. In addition, the Potency entry in [10], in [20], in [11], in [12], in test [13] and in test [14] was “inactive” each time. Further, the Potency result in test [15], in [16], in test [17] and in test [18] was “inactive” throughout. Moreover, the outcome in test [3] and in [4] was inactive.
Turning to `CC(C)(C)C(=O)NCCCC(=O)O`, the Potency entry in test [1], in [2], in test [5], in test [6], in test [9] and in test [10] was “inactive” in each case. In addition, the Potency result in test [11], in test [12], in test [14], in [15], in [16] and in test [17] was “inactive” throughout. For the same compound, the Potency result in [18] was “inactive”. Also, the result in test [3] and in test [4] was inactive.
